Assay results as given in PubChem BioAssay AID2013 (Sanford-Burnham Center for Chemical Genomics, 2009).
Hit rate of the full screen: of about 290,000 compounds, about 370 (0.13%) were called active. This excerpt belongs to a sample that is enriched for actives. Potency and affinity values are given separately. Unmarked numbers belong to inactive results.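 Rule for the calls: active = spots per cell inhibited over 60%, with over 100 cells counted and total cytoplasm intensity under 500,000; inconclusive = wells with under 100 cells, flagged as likely toxic; inactive = the rest.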

target: G-protein coupled receptor 55 (Homo sapiens) (UniProt Q9Y2T6); assay: inhibition of LPI-stimulated GPR55 beta-arrestin translocation – imaging, U2OS, beta-arrestin-GFP, LPI agonist, primary screen (AID 2013); settings: LPI antagonism, at 10 µM, active compounds read high;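 note: U2OS cells stably carrying GPR55 and arrestin-GFP stimulated by 5 µM LPI near EC80; imaged beta-arrestin-GFP aggregate spots per cell after agonist stimulation; plate controls were LPI-stimulated DMSO wells for no effect and DMSO wells without LPI for full effect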
Sequence (Q9Y2T6 whole entry, looked up): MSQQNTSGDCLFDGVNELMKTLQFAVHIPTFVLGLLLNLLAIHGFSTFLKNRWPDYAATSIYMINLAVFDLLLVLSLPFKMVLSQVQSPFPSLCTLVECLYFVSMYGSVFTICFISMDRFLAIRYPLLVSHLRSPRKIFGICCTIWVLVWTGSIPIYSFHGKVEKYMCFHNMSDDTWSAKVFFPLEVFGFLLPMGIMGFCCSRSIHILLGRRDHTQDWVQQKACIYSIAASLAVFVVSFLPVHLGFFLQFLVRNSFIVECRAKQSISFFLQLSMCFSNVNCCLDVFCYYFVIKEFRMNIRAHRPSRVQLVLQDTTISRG

Row | SMILES | inhibition
1 | CCOC(=O)N1CCN(C(=O)C2CCC(CNS(=O)(=O)c3ccccc3)CC2)CC1 (stereo unspecified) | 14.3%
2 | CN1CCN(CC(O)Cn2c3ccccc3c3ccccc32)CC1 (stereo unspecified) | -3.3%
3 | CNS(=O)(=O)c1ccc(Oc2ccc(S(=O)(=O)NC)cc2)cc1 | 19%
4 | CCOC(=O)C(C)(C)NS(=O)(=O)c1ccc(Cl)c([N+](=O)[O-])c1 | 6.3%
5 | O=C(CSc1nc2ccccc2[nH]1)N=Nc1c(O)[nH]c2ccccc12 | -8.4%
6 | COc1ccc(/C=c2\s/c(=C(/C#N)C(=O)NCc3ccco3)n(-c3ccccc3)c2=O)cc1 | 2.8%
7 | Clc1ccccc1C(c1ccccc1)(c1ccccc1)n1ccnc1 | 98.7% (active)
8 | CC1(c2ccc([N+](=O)[O-])cc2)CC(C)(C)N(C(=O)c2ccccc2)c2ccccc21 (stereo unspecified) | 11.2%
9 | COC(=O)CCC(=O)OC1(C)C(=O)C=C2C=C(C3CC3)N(C3CC3)C=C2C1=O (stereo unspecified) | 5.7%
10 | O=C(CSc1nc2ccccc2s1)N1CCCCC1 | 7.6%
11 | COc1cc(-c2cc(C(=O)Nc3ccccc3N3CCOCC3)c3ccccc3n2)cc(OC)c1OC | 17.1%
12 | COc1ccc(C)cc1Nc1n[n+](-c2ccccc2)c(-c2ccc(SC)cc2)s1 | 4.4%
13 | CCCCN(C(=O)CCCc1nc2ccccc2c(=O)[nH]1)c1c(N)n(CCCC)c(=O)[nH]c1=O | 21.5%
14 | Cc1ccccc1NC1=C/C(=N\S(=O)(=O)c2cccs2)c2ccccc2C1=O | -11.4%
15 | N=C1C(c2nc(-c3ccc(Cl)cc3)cs2)=C(O)CN1CCCN1CCOCC1 | 14.9%
16 | COC(=O)c1cc2c(C)c(C)c3ccccn3c-2c1C(=O)OC | 12.8%
17 | CC(/C=C/c1ccccc1)=N/NC(=O)C(O)c1ccccc1 (stereo unspecified) | 0.5%
18 | Cc1c(N=C2N=C(NC(=O)NC(C)(C)C)c3ccccc32)c(=O)n(-c2ccccc2)n1C | 1.4%
19 | COc1ccc(CN(CCC#N)C(=S)NC(=O)c2ccccc2)cc1 | 21.1%
20 | CC1=Nc2cc(C(=O)NCCCOC(C)C)ccc2Sc2ccc(C)cc21 | 19.1%
21 | Cc1ccc(S(=O)(=O)N(C)c2ccc(C(=O)NCc3cccnc3)cc2)cc1 | 11.2%
22 | COc1cccc(NC(=O)CN(C)CC(=O)Nc2cccc(C(F)(F)F)c2)c1 | -8.3%
23 | COc1ccc(CCN2C(=O)c3[nH]nc(-c4ccccc4O)c3C2c2ccccc2)cc1OC (stereo unspecified) | 1.6%
24 | CCOC(=O)c1c(-c2ccccc2)oc2ccc(O)c(CN3CCCC3)c12 | -1.6%
25 | Cc1ccc(-c2n[nH]c(=S)c3ccccc23)cc1 | 10.4%
26 | CCc1ccc(C(=O)NC(=S)Nc2ccc(N3CCOCC3)cc2)cc1 | 4.3%
